Bioassay records deposited in PubChem by National Center for Advancing Translational Sciences (NCATS).
Hits are enriched below; roughly 2.6% of the tested compounds scored in any of these assays.
Luciferase inh: qHTS Assay for Inhibitors of Firefly Luciferase; Luciferin 4-monooxygenase (Photinus pyralis), P08659; purified firefly luciferase, luminescence, 8 min; Potency, µM (titrated, usually from 57.1 µM), hits mostly inhibitors; 72,000 tested, 2.2% active; AID 411, 2009; further: nearly all actives have a fitted effect of over 40% in size
Target sequence (P08659 whole entry, looked up): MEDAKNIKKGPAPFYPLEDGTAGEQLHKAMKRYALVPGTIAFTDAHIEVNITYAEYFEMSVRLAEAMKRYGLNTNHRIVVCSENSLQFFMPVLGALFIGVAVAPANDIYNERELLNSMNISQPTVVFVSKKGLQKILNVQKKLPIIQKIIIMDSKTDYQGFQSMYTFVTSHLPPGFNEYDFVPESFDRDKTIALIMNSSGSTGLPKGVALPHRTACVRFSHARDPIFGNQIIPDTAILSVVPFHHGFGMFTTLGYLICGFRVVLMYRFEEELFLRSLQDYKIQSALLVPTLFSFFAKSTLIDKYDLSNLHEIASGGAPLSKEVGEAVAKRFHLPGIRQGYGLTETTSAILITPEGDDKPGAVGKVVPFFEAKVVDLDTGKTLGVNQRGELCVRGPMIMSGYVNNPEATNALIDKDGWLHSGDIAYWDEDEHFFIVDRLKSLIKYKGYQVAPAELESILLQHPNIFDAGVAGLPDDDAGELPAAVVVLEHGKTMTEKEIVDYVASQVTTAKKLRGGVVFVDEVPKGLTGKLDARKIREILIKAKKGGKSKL
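Substrate buffer containing 10 uM ATP (pH 7.2 imidazole, Mg2+, KCl, detergent, BSA) is dispensed, compound pinned in, then luciferase/luciferin detector mix added. After 8 min at ambient temperature, light output is measured.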
Epigenetic mod: qHTS Assay for Epigenetic Modulators. mouse C127i GFP locus derepression, cytometry, 30 h. Potency, µM (doses to about 46.1 µM). 68,000 tested, 0.09% active. AID 597, 2007
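Locus derepression in mouse mammary C127i cells whose integrated CMV-GFP reporter is normally silent; GFP expression after 30 h compound treatment was quantified by counting fluorescent cells.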
HBB splice mod: qHTS Assay for Modulators of Hemoglobin Beta Chain Splicing; HBB splicing reporter cell assay, activation; EGFP reporter with mutant IVS2-654 intron; response scale: normalised to 500 nM splice-correcting PNA; Potency, µM (doses to about 46.1 µM), actives largely listed as activators; 65,000 tested, 0.06% active; AID 925, 2007
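HeLa cells stably expressing EGFP interrupted by mutant beta-globin intron 2 (IVS2-654), 500/well in 2% FCS. Treated with compound for 2 days at 37C. Splicing correction scored as total well GFP intensity (488 nm excitation, 500-520 nm emission); 500 nM antisense PNA served as control.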
Bst PK mod: Pyruvate Kinase | purified pyruvate kinase, luminescence ATP production; ribose 5-phosphate activator present at AC10 | Potency, µM | 51,000 tested, 1.2% active; in the data active means potency below about 11 µM; inconclusive means mostly about 12 µM to 25 µM;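 the screen sought inhibitors and activators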
Hits are given with their value; n = inactive; u = inconclusive; x = no result given; ! = not confirmed by another sample; [ ] = remark or other dose. Unless noted, the call rests on the fitted dose curve; in most records, active means well fitted curve in the direction sought with a large enough effect; inconclusive means small, poorly fitted or top-dose-only effect, or another doubt; inactive means no such curve, though single readings can be large; an effect the other way counts as inactive or inconclusive.

SMILES | Luciferase inh | Epigenetic mod | HBB splice mod | Bst PK mod
O=C(CCn1c(=S)[nH]c2cc3c(cc2c1=O)OCO3)N1CCN(C2CCCCC2)CC1 | n | n | n[0.369 µM] | n
COc1ccc(C(=O)c2oc3ccc(OC)cc3c2N)cc1 | 10µM | n | n | x
CN1C(=O)CSc2ccc(NC(=O)N3CCOCC3)cc21 | n | n | n[0.369 µM] | n
COc1ccc2oc(=N)c(C(=O)Nc3ccccc3)cc2c1 | 31.6µM | n | n | 8.21
O=c1c(O)c(-c2ccc(O)c(O)c2)oc2c(OC[C@H]3O[C@@H](O)[C@@H](O)[C@H](O)[C@@H]3O)c(O)cc(O)c12 | n[11.4 µM] | n[9.22 µM] | x | x
COc1ccc(C[C@@H]2C(=O)N[C@H](C)C(=O)N(C)[C@@H]3Cc4ccc(cc4)Oc4cc(ccc4O)C[C@H](C(=O)N[C@@H](C)C(=O)N[C@H](C)C(=O)N2C)N(C)C3=O)cc1 | n[11.4 µM] | n[9.22 µM] | n[9.22 µM] | x
O=C(Oc1ccccc1)N1CCC2(CC1)CCN(c1ccncc1)CC2 | n[11.4 µM] | n[9.22 µM] | n | x
COc1ccc(C(=O)N2CCC3(CC2)CN(C(=O)Nc2cccc(C#N)c2)C3)cc1 | n[11.4 µM] | n[9.22 µM] | n | x
O=C(CSCSCC(=O)Nc1ccc2c(c1)OCO2)Nc1ccc2c(c1)OCO2 | n | n | n | n
COc1ncc2nc(-c3ccc(F)cc3)c(=O)n(Cc3cccs3)c2n1 | n[11.4 µM] | n[9.22 µM] | n | x
COc1cc(C(=O)Nc2ccc3c(c2)OCCO3)ccc1OC(C)C | 12.6µM | n | n | n
CC(C)=CC(=O)Nc1ccc2c(c1)OCO2 | 25.1µM | n | n | n
O=C(Nc1ccc(C(=O)N2CCOCC2)cc1)Nc1cccc(Cl)c1 | 15.8µM | n | n | x
O=C(Nc1nccs1)c1ccc(COc2ccc(F)cc2)o1 | n | n | n | n
COCc1cc(=O)n2c(-c3ccccc3OC)n[nH]c2n1 | n | n | n | n
COc1ccccc1Nc1nc2ccccc2[nH]1 | 12.6µM | n | n | x
CC1(C)O[C@H]2[C@@H](c3[nH]nc4c(=O)[nH]c(=O)[nH]c34)OC[C@H]2O1 | n[11.4 µM] | n[9.22 µM] | n[9.22 µM] | x
CC(C)CN1CCCC2(CCN(C(=O)c3cnccn3)CC2)C1 | n[11.4 µM] | n[9.22 µM] | n | x
O=C(Nc1ccc(N2CCCCC2)c(Cl)c1)c1ncn[nH]1 | 10µM | n | x | x
O=C(NC1CC1)c1cccc(Nc2ccc(-c3ccc4c(c3)OCCO4)nn2)c1 | 2µM | n | x | 1.46
Cc1ccc(-c2nc3ccccc3[nH]2)s1 | 5.01µM | n | n | x
O=C1NC(c2cccs2)Nc2sc3c(c21)CCCC3 (stereo unspecified) | n | n | n | 2.89
CCc1nnc(NC(=O)CSc2nc3c(cc2C#N)CCCC3)s1 | u | n | n | x
Cc1ccnc(NC(=O)CCC2CCCCC2)c1 | 20µM | n | n | x
CCN(CC)c1ccc(NC(=O)Nc2cccc(C(C)=O)c2)cc1 | 7.94µM | n | n | 9
SMILES | Luciferase inh | Epigenetic mod | HBB splice mod | Bst PK mod
O=C(COc1ccc(F)cc1)Nc1nccs1 | 12.6µM | x | n | x
COc1ccc(NS(=O)(=O)c2cccc(-c3nnc4n3CCCCC4)c2)cc1 | n | n | n | n
CCc1c(C(=O)Nc2ccc(OC)c(Cl)c2)[nH]c(C)c1C(C)=O | n | n | n | 3.13
Cc1ccc(S(=O)(=O)Nc2ccc3c(c2)ncn3C(C)(C)C)cc1 | n | n | n[9.22 µM] | x
O=S1(=O)C=C(Sc2nc3ccccc3s2)c2ccccc21 | 12.6µM | n | n | n
CCn1nc(NC(=O)c2cccnc2)c2cc3cccc(C)c3nc21 | n | n | n | n
COc1ccccc1NC(=O)c1cc(Sc2nncn2C)nc2ccccc12 | n | n | n | n
COc1ccccc1CNCCCCCCNCCCCCCCCNCCCCCCNCc1ccccc1OC | n | n | n | x
NNc1nncc2ccccc12 | 3.98µM | n | n | x
COc1ccc(Oc2ncc3nc(C)c(=O)n(-c4ccc(OC)cc4)c3n2)cc1 | n[11.4 µM] | n[9.22 µM] | n | x
COc1ccc(C)c2sc(N3CCCC3)nc12 | n | n | n | x
CCOC(=O)C1CCCN(C(=O)c2cc(Nc3ccc(OC)c(OC)c3)nc3ccccc23)C1 (stereo unspecified) | 15.8µM | n | n | n
c1cncc(-c2cncnc2NC2CCNCC2)c1 | n[2.29 µM] | n[9.22 µM] | n | x
O=C(c1cccc(F)c1)N1CCC2(CC1)CN(c1ncccn1)C2 | n[11.4 µM] | n[9.22 µM] | n | x
CC(=O)c1cccc(NC(=O)Nc2ccc3c(c2)N(C)C(=O)CS3)c1 | 15.8µM | n | n | n
COC(=O)[C@H]1C[C@@H]1[C@H](NC(=O)c1cc(C)nn1C)c1ccccc1 | x | x | n | x
CCc1c2c(nc3c(C(C)C)cccc13)-c1cccc(=O)n1C2 | x | x | n | x
N#Cc1ccc(CN2CC3(CCN(C(=O)c4cccc(F)c4)CC3)C2)cc1 | n[11.4 µM] | n[9.22 µM] | n | x
C[N@@+]1(Cc2ccc(Cl)c(Cl)c2)CCC[C@@H]1c1ccc[n+](Cc2ccc(Cl)c(Cl)c2)c1 | n[11.4 µM] | n[9.22 µM] | n[9.22 µM] | x
COc1ccc(N(CC(=O)O)S(=O)(=O)c2cccnc2)cc1 | n | n | n | n
Nc1nc(-c2nc3ccccc3[nH]2)cs1 | 12.6µM | n | n | u
CSc1cccc(NC(=O)Nc2ccccc2)c1 | 10µM | n | n[0.0738 µM] | x
O=C(Nc1ccc(N2CCCC2)c(Cl)c1)c1ccco1 | 5.01µM | n | n[0.0738 µM] | x
CC(=O)c1cccc(NC(=O)NCCS(C)=O)c1 (stereo unspecified) | n | n | x | n
COC(=O)[C@@H]1C[C@H]1[C@@H](NC(=O)Oc1ccc(F)cc1)c1ccccc1 | x | x | n | x
SMILES | Luciferase inh | Epigenetic mod | HBB splice mod | Bst PK mod
COC(=O)c1ccc(NC(=O)c2ccccc2NS(C)(=O)=O)cc1 | 15.8µM | n | n | x
O=c1cnn(-c2ccccc2)c(-c2ccccc2)c1 | 12.6µM | n | n | x
Cc1nnc(SC(C)C(=O)Nc2ccc3c(c2)OCCO3)s1 (stereo unspecified) | n | n | n | n
Cc1cc2nc(-c3cccc(NC(=O)c4ccc(Br)o4)c3C)oc2cc1C | 7.94µM | n | n[0.0738 µM] | x
COCc1cc(=O)n2c(-c3ccc(C)cc3)n[nH]c2n1 | 12.6µM | x | n | x
Cc1cc(N2CCN(C)CC2)nc2ccc(NC(=O)c3ccc4c(c3)OCO4)cc12 | 25.1µM | n | n | x
O=C(Nc1cnc2ccccc2c1)N1CCCCC1 | 10µM | n | n | x
COc1ccc(NC(=O)C(C)NS(=O)(=O)c2ccc(NC(C)=O)cc2)cc1Cl (stereo unspecified) | n | n | n | n
O=C(NCCCn1ccnc1)Nc1cccc(Cl)c1 | n | n | n | n
CN(C)/C=N/c1nc2ccc3c(c2s1)CCCC3 | 10µM | n | n | n
COc1ccc(NC(=O)Nc2ccc(C(=O)N3CCOCC3)cc2)cc1 | n | n | n | n
